Assay results from ChEMBL document CHEMBL4513216, “Probing the Open Global Health Chemical Diversity Library for Multistage-Active Starting Points for Next-Generation Antimalarials” (ACS Infect Dis, 2020).
In all, about 68,000 compounds went through this assay and about 2,700 (4%) showed an effect of 50% or more. The full list was thinned out, with strong results kept by preference.

tested on: Plasmodium berghei; assay: Screen against P. berghei liver stage (PbLuc), transformed with Luciferase, at 2uM; type: functional, HepG2; conditions: tested at 2 uM

| Compound | INHIBITION [%] |
| --- | --- |
| CCNC(=O)[C@@H]1C[C@H](NC(=O)c2ccc(C)s2)CN1Cc1ccc(C)o1 | -12.44 |
| CCCc1cc(C(=O)N[C@@H]2CC[C@@H](N3CCOCC3)[C@@H]2O)no1 | 4.06 |
| CCc1csc(C2CCCN(C(=O)c3ccc(=O)n(C)n3)C2)n1 (stereo not given) | 26.51 |
| CC(C)(C)CN1Cc2cc3c(cc2NCCC1=O)OCO3 | -15.54 |
| O=C(NCC1CCCO1)c1nc2c(s1)CCCN2Cc1ccccc1 (stereo not given) | 29.3 |
| O=C1CC2(CCN(c3nncs3)C2)CN1c1ccc2c(c1)OCCO2 (stereo not given) | 58.16 |
| Cn1nccc1CCNC(=O)[C@H]1CNC[C@H](C(=O)N2CCCC2)C1 | 27.73 |
| Cc1noc(C(C)C)c1C(=O)NCCCN1CCCC1 | -75.02 |
| CC(=O)c1cccc(OCCCC(=O)N(C)Cc2cnc(C)s2)c1 | -37.03 |
| CC(=O)NCCNC(=O)c1cnc2c(c1)nc(-c1ccccc1Cl)n2C | -5.51 |
| CC(C)(C)OC(=O)N1CC(CC(=O)NCc2ccsc2)C1 | 2.9 |
| CCCc1nnc(NC2CCN(C3CCOCC3)CC2)o1 | 45.66 |
| Cc1cc(C(F)(F)F)nc(CCNC(C)Cn2ccnc2)n1 (stereo not given) | -15.14 |
| Cn1ncc2c1C(COCC1CC1)CN(S(C)(=O)=O)C2 (stereo not given) | 51.72 |
| CC(=O)N1CCC2(CC1)CN(C(C)=O)CC21CCNC1=O (stereo not given) | 24.36 |
| CS(=O)(=O)Nc1cccc(C(=O)Nc2ccc3c(c2)C(=O)NC3)c1 | -7.99 |
| CCc1ncc(C(=O)N2CCCCC2Cn2cccn2)s1 (stereo not given) | 63.95 |
| Cc1noc(C2CCN(C(=O)c3ccc(C(F)(F)F)nc3)CC2)n1 | 5.05 |
| CN(Cc1ncnn1C)C(=O)CCn1ccc2ccccc21 | -2.19 |
| CNC(=O)[C@@H]1C[C@H]2CN(C(=O)c3ccco3)C[C@H]2N1C(C)C | -11.99 |
| CCN(Cc1cccc2c1OCO2)C(=O)NCCOC | 25.61 |
| CCO[C@@H]1CCN(C(=O)c2ccnnc2)[C@@H]1Cc1cnn(C)c1 | 18.15 |
| Cn1cccc1C(=O)N1CCc2ncnc(C3CC3)c2CC1 | 11.72 |
| COC1CCN(C(=O)C2CC(=O)N(c3ccccc3Br)C2)CC1 (stereo not given) | 22.86 |
| COc1cc(N2CCC(c3nccn3Cc3ccccn3)CC2)ncn1 | 53.19 |
| CCN1CCCC1CN(Cc1ccoc1)CC1CCN(CCOC)CC1 (stereo not given) | 42.2 |
| CCN1Cc2cc(F)ccc2N(C(C)=O)CCC1=O | -10.65 |

| Compound | INHIBITION [%] |
| --- | --- |
| O=C(c1[nH]nc2c1CCCC2)N1CCC(OCCN2CCCCC2)C1 (stereo not given) | 8.14 |
| CN(C)C(=O)N1CCC(C(=O)N2CCOC(CC3CCCCC3)C2)CC1 (stereo not given) | 54.77 |
| Cc1ccn2c(F)c(C(=O)N3CCC4(CCC(=O)N(C)C4)CC3)nc2c1 | 6.81 |
| Cn1cc(C(=O)N2CC[C@@H]3[C@@H]2CCN3Cc2ccccc2)cn1 | 28.85 |
| O=C(CCn1cc(Cl)cn1)N1CCN(CC2CC2)[C@@H]2CS(=O)(=O)C[C@@H]21 | 59.48 |
| Cc1ccc(F)cc1S(=O)(=O)NCc1cccc(C(=O)N2CCCC2)c1 | 33.8 |
| O=S(=O)(CCN1CCOC(Cn2cccn2)C1)c1ccccc1 (stereo not given) | -34.9 |
| COc1ccc(C[C@H]2CN(Cc3ccoc3)CC[C@@H]2OC)cc1 | 17.47 |
| CN1CC2(CNCCN(C(=O)Nc3ccccc3)C2)CC1=O (stereo not given) | 56.21 |
| CC(C)(C)NC(=O)C1CSCN1S(=O)(=O)c1cccc(F)c1 (stereo not given) | 7.74 |
| O=C(Nc1nccs1)N(CCO)Cc1ccsc1 | -14.3 |
| CC(NC(=O)c1ccoc1)C(=O)N(C)Cc1ccsc1 (stereo not given) | -56.89 |
| CC1CCCN(CCNC(=O)c2scnc2Cl)C1 (stereo not given) | 78.42 |
| Cc1ccc(NC(=O)N(C)C)c(C(=O)OCC(=O)NC(C)C(C)C)c1 (stereo not given) | 20.34 |
| Cc1nc(O)c2nnn(C[C@H]3CCCN3C(=O)c3ccccc3F)c2n1 | 33.64 |
| Cc1ncc(CNCC(C)O)c2cc(C(=O)c3ccc(Br)cc3)oc12 (stereo not given) | -4.01 |
| O=c1c(NCc2ccccn2)c(NCC(O)CN2CCOCC2)c1=O (stereo not given) | 15.02 |
| c1cnc(NC[C@@H]2CCC[C@@H]3CN(Cc4cccnc4)C[C@@H]32)nc1 | 7.08 |
| NCCn1cc(C(=O)NCc2ccccc2Cn2cccn2)nn1 | 62.3 |
| CCS(=O)(=O)c1ccc2oc([C@H]3CCN(Cc4ccncc4)C3)nc2c1 | 61.7 |
| O=C(c1ccncc1)N1CCCn2c(CN3CCCC3)nnc2C1 | 23.14 |
| CC(NCc1nnc2n1CCCC2)c1nc(-c2cccs2)no1 (stereo not given) | 26.14 |
| CCC(C)C(=O)Nc1ccc(CCN2CCOCC2)cc1 (stereo not given) | 31.65 |
| COCCO[C@H]1CCN(C(=O)c2ccoc2C)[C@H]1Cc1cnn(C)c1 | 5.35 |
| Fc1ccc(CN2CCCC(c3cc4ncccc4[nH]3)C2)cc1 (stereo not given) | -6.41 |
| CSCC(=O)N(C)Cc1ccc(N(C)C)cc1 | -20.68 |
| CC(CNC(=O)c1cc(Cl)ccc1I)N1CCCC1 (stereo not given) | 10.11 |

| Compound | INHIBITION [%] |
| --- | --- |
| CN(C)C1CCN(C(=O)NCc2ccc(Cn3cncn3)cc2)CC1 | -8.87 |
| Cc1nccn1CCC(=O)N1CCC2(CCC(=O)N(CC3CC3)C2)CC1 | -63.27 |
| O=S(=O)(c1cc(F)cc(F)c1)N1CCC(Oc2ccc(Cl)cn2)CC1 | 20.5 |
| CS(=O)(=O)N1CCCC12CCCN(S(=O)(=O)c1cccc(F)c1)C2 (stereo not given) | 32.41 |
| O=C(C1=CCCC1)N1C[C@@H]2COC[C@]2(COCC2CC2)C1 | 24.23 |
| CCn1cnnc1CNC(=O)c1ccc(Cl)cc1F | 39.32 |
| Cc1noc(C(C)C)c1C(=O)NCCN1CCCCCC1=O | 60.21 |
| Cc1nc(-c2cc(C(=O)NCCN3CCOCC3)c3ccccn23)cs1 | -40.36 |
| CCn1c(CN2CCCN(C(=O)OC)CC2)nc2c(F)cccc21 | 20.28 |
| CCCNC(=O)NCc1cccnc1OC | 56.12 |
| CCOCCC(=O)N(Cc1ccncc1)C(C)CC (stereo not given) | -35.26 |
| COCC(=O)N1CC[C@H]2C[C@@H](c3nnc(C4CC4)o3)O[C@@H]2C1 | 6.55 |
| COc1ccc(-c2ncc(-c3nccn3CCN(C)C)cn2)cc1 | 10.63 |
| CCc1cnc(CN(C(C)=O)C2CCN(CC(=O)N3CCCC3)C2)o1 (stereo not given) | 75.98 |
| CCN1CCN(C(=O)NC(C)c2noc(-c3ccccc3)n2)CC1 (stereo not given) | 88.75 |
| CCCc1cc(C(=O)N(C)Cc2cccc3ncccc23)n(C)n1 | -24.24 |
| Cc1nnsc1C(=O)NCCn1ccc(-c2ccncc2)n1 | -34.54 |
| CC1(C)CN(Cc2csc(CS(C)(=O)=O)n2)Cc2ccccc21 | 52.98 |
| CCCOc1cc(CNC(=O)Nc2ccc(C)cc2)ccn1 | 5.88 |
| O=C1NCCCCC1NC(=O)N1CCCc2cc(F)ccc21 (stereo not given) | -30.43 |
| CCCC1CCCN(C(=O)CCn2cccn2)CC1 (stereo not given) | 63.68 |
| Cc1ccc(CN2CCn3cc(CN4CCN(C)CC4)nc3C2)cc1 | 18.32 |
| Cc1n[nH]c(C)c1CCCNCc1cn(CCC(N)=O)c2ccccc12 | 42.2 |
| CC(C)NC(=O)Nc1ccc(-c2nc3c([nH]2)CCNC3)cc1 | -35.22 |
| CC(C)OCC(=O)N1CCCN(Cc2ccc(C#N)cc2)CC1 | 2.08 |
| CCc1nc2ccccc2n1C(CC)C(=O)N(C)Cc1noc(C)n1 (stereo not given) | -0.85 |
| O=C(NC1CCS(=O)(=O)c2ccccc21)c1sccc1C1CC1 (stereo not given) | -10.14 |

| Compound | INHIBITION [%] |
| --- | --- |
| CCc1ncncc1C(=O)NCCNC(=O)c1ccc(C)c(F)c1 | -18.39 |
| Cc1nc(CN2CC(Cc3ccccc3)CC2=O)no1 (stereo not given) | -12.68 |
| CCCS(=O)(=O)N1CC(=O)N(Cc2cccc(OC)c2OC)CC(O)C1 (stereo not given) | -13.32 |
| CC1c2ncc(Cn3cncn3)n2CCN1C(=O)Cc1cccs1 (stereo not given) | 28.77 |
| CC(=O)N[C@@H](C)C(=O)NCc1cccnc1Oc1ccccc1F | -66.28 |
| CCC(NC1Cc2ccccc2C1)c1ccc(S(C)(=O)=O)cc1 (stereo not given) | 10.02 |
| Cc1nc2cc(O)nn2c(C)c1CCC(=O)N(C)Cc1cscn1 | -1.73 |
| CNS(=O)(=O)c1ccc(CNC(=O)C2CN(C)CCO2)cc1 (stereo not given) | 33.49 |
| O=C1N(CC2CC2)CCC12CCN(c1ncccn1)CC2 | 8.37 |
| COc1cc(N2CC[C@@H](O)[C@@H]2Cc2ccccc2)ncn1 | -30.57 |
| O=C(CCOc1cccc(F)c1)N1CCCC1Cn1cccn1 (stereo not given) | 8.37 |
| Cc1cccc(CN2CCOC3(CCCN(CC(=O)N(C)C)C3)C2)n1 (stereo not given) | -25.4 |
| COc1cccc(Cn2c(C)c(C)oc2=O)c1OC | 23.87 |
| COCCOCCCNC(=O)c1cc(Cl)cc2cccnc12 | -18.52 |
| CN1CCN(C(=O)c2ccc(=O)n(C)c2)c2ccccc21 | 51.19 |
| Cc1sc2nc(CCN)nc(N3CCS(=O)(=O)CC3)c2c1C | 60.04 |
| CCC(NC(=O)NCc1nncn1CC)c1ccc(OC)cc1 (stereo not given) | -53.08 |
| CS(=O)(=O)N[C@@H]1CN(C(=O)c2cccnc2)[C@@H]2CCCO[C@@H]21 | -13.61 |
| CN(CC(=O)Nc1ccncc1)C1CCCN(c2cccnn2)C1 (stereo not given) | 7.13 |
| CCCC(=O)N1CCC(c2nn(C)c(=O)n2-c2ccccc2)CC1 | 60.64 |
| CC(C)NCC1(O)CCCN(CCC2CCCCC2)C1=O (stereo not given) | 25.35 |
| COCCN1C(=O)[C@@H]2CC[C@H]1CN(Cc1nnc(C3CC3)o1)C2 | 29.18 |
| COC(=O)c1cccn1C1CCN(CCN2C(=O)CCC2=O)CC1 | 31.46 |
| CCCNC(=O)Nc1ccn(CCCOC)n1 | -27.36 |
